The nature of assay [1]: qHTS RealTime-Glo MT Cell Viability Assay in HEK293 cells - 0 hour (AID 1224880). Also: top concentration of the series differs between compounds; nearly all actives have a fitted effect of over 45% in size. A digest of the protocol:
(§1)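 Viable HEK293 cells reduce a cell-permeant prosubstrate; the product diffuses out and is consumed by NanoLuc in the medium to give light. Compounds went in after a 5 h incubation and plates were read over the treatment course.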
Background: Quantitative high-throughput screening tests each substance at several concentrations.

Assay [2] is described as follows: A CellTox Green Cytotoxicity Assay to monitor cytotoxicity in HEK293 cells - 32 hour (AID 1224881). Also: nearly all actives have a fitted effect of over 40% in size. A digest of the protocol:
(§2)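 Fluorescence intensity, read at 0, 8, 16, 24, 32 and 40 h of compound treatment, reflected dye binding to DNA of dead HEK293 cells; compounds (23 nL, DMSO) were added 5 h after plating cells with reagent.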

Assay [3] is described as follows: A CellTox Green Cytotoxicity Assay to monitor cytotoxicity in HepG2 cells - 0 hour (AID 1224882). Also: nearly all actives have a fitted effect of over 35% in size. A digest of the protocol:
(§3)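 Using 1536-well format, dye-containing HepG2 suspension was seeded, allowed 5 h at 37 C/5% CO2, dosed by pintool with compounds, positive and negative controls, and imaged for fluorescence across 40 h.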

Assay [4] in a line: A CellTox Green Cytotoxicity Assay to monitor cytotoxicity in HepG2 cells - 32 hour (AID 1224883). Also: nearly all actives have a fitted effect of over 50% in size. The essentials:
as §3

Assay [5] can be described thus: A CellTox Green Cytotoxicity Assay to monitor cytotoxicity in HEK293 cells - 8 hour (AID 1224884). Also: nearly all actives have a fitted effect of over 35% in size. The essentials: as §2
Assay [6] can be described thus: qHTS RealTime-Glo MT Cell Viability Assay in HepG2 cells - 16 hour (AID 1224885). Also: nearly all actives have a fitted effect of over 50% in size. The essentials:
(§4)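 Real-time, nonlytic viability: 600 HepG2 cells/well mixed with NanoLuc enzyme plus prosubstrate; 5 h settle, compound (DMSO) added by pintool; luminescence monitored over 40 h at 37 C.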

Assay [7] is described as follows: qHTS RealTime-Glo MT Cell Viability Assay in HEK293 cells - 24 hour (AID 1224886). Also: nearly all actives have a fitted effect of over 50% in size. Also: potency is read from the fitted curve at half-maximal effect. A digest of the protocol: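 Cells + reagent dispensed (600 cells/well, HEK293) → 5 h at 37 C/5% CO2 → 23 nL compound in DMSO pinned → 40 h at 37 C → luminescence read at 0, 8, 16, 24, 32, 40 h.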
A short description of assay [8]: qHTS RealTime-Glo MT Cell Viability Assay in HEK293 cells - 8 hour (AID 1224887). Also: nearly all actives have a fitted effect of over 50% in size. Also: potency is read from the fitted curve at half-maximal effect. A digest of the protocol:
as §1

Assay [9] can be described thus: A CellTox Green Cytotoxicity Assay to monitor cytotoxicity in HEK293 cells - 16 hour (AID 1224888). Also: nearly all actives have a fitted effect of over 35% in size. A digest of the protocol:
as §2

The nature of assay [10]: qHTS RealTime-Glo MT Cell Viability Assay in HepG2 cells - 0 hour (AID 1224889). Also: nearly all actives have a fitted effect of over 50% in size. The essentials: as §4
Assay [11] in a line: A CellTox Green Cytotoxicity Assay to monitor cytotoxicity in HepG2 cells - 8 hour (AID 1224890). Also: nearly all actives have a fitted effect of over 45% in size. The essentials:
as §3

The nature of assay [12]: qHTS assay to identify small molecule antagonists of the estrogen receptor alpha (ER-alpha) signaling pathway using the BG1 cell line in the presence of 0.1 nM 17-beta-estradiol - cell viability counter screen (AID 1259241). Also: nearly all actives have a fitted effect of over 40% in size. A digest of the protocol:
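Estradiol-stimulated (0.1 nM) VM7Luc4E2 cells exposed to compounds 22 hr; viability measured by fluorescence of cleaved CellTiter-Fluor substrate after 30 min.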

A short description of assay [13]: qHTS assay to identify small molecule antagonists of the androgen receptor (AR) signaling pathway using the MDA cell line in the presence of 0.5 nM R1881 - cell viability counter screen (AID 1259242). Also: nearly all actives have a fitted effect of over 45% in size. A digest of the protocol:
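Viability of MDA-kb2 cells was multiplexed with the luciferase AR readout; after 16 hr with compounds and R1881 at 0.5 nM final, CellTiter-Fluor fluorescence was recorded.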

Assay [14] is described as follows: qHTS assay to identify small molecule phospholipidosis (PLD) inducers (AID 1259344; active = well fitted curve in the direction sought with a large enough effect; an effect the other way counts as inactive or inconclusive). The essentials: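 Quantitative HTS in HepG2: compound plus LipidTOX Red dye for 24 h, paraformaldehyde fixation with Hoechst 33342, widefield high-content imaging; amiodarone as positive and DMSO as negative control.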
Assay [15] is described as follows: qHTS assay to identify small molecule HDAC inhibitors (AID 1259364). Also: potency is read from the fitted curve at half-maximal effect.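 Also: wild-type HCT-116 cells with endogenous class I/II HDAC activity; nearly all actives have a fitted effect of over 45% in size.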 A digest of the protocol:
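Read-out: luminescence of HDAC-Glo I/II reagent, 30 min RT, reflecting class I/II deacetylase activity in whole HCT-116 cells pre-exposed 2 h to DMSO-dissolved compounds.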

Assay [16] in a line: qHTS assay to identify small molecule HDAC inhibitors - cell viability counter screen (AID 1259365). A digest of the protocol:
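After overnight seeding at 1,500 cells per well, wild-type HCT-116 cultures took up compounds in DMSO for 2hr at 37 C. Viable cell content came from luminescence with CellTiter-Glo.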

Assay [17] in a line: qHTS assay to identify small molecule agonists of the sonic hedgehog signaling (Shh) pathway - cell viability counter screen (AID 1259366). Also: nearly all actives have a fitted effect of over 50% in size. A digest of the protocol: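 Same-well cytotoxicity read. Gli1-Luc reporter 3T3 cells; compounds 24hr, 37C/5% CO2; CellTiter-Fluor fluorescence.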
Assay [18] concerns the target Estrogen receptor (Homo sapiens) (UniProt P03372). As to the kind of experiment: qHTS assay to identify small molecule antagonists of the estrogen receptor alpha (ER-alpha) signaling pathway using the BG1 cell line in the presence of 0.1 nM 17-beta-estradiol (AID 1259244). Also: nearly all actives have a fitted effect of over 50% in size. A digest of the protocol: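 Estradiol at 0.1 nM (final) stimulates the endogenous ER-alpha of VM7Luc4E2 cells carrying an ERE-driven luciferase; compounds are co-incubated 22 h at 37C and luciferase output quantified by luminescence.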

Assay [19] can be described thus: qHTS assay to identify small molecule antagonists of the sonic hedgehog signaling (Shh) pathway - cell viability counter screen (AID 1259367). Also: nearly all actives have a fitted effect of over 55% in size. A digest of the protocol:
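Seed 3T3 Gli1-Luc cells at 2,000 per well; incubate 4 hr; add compound in DMSO, then conditioned medium; incubate at 37C with 5% CO2; add CellTiter-Fluor after 23 hr; read fluorescence 1 hr later.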

In assay [20] the target is Androgen receptor (Homo sapiens) (UniProt P10275). The assay is described as follows: qHTS assay to identify small molecule antagonists of the androgen receptor (AR) signaling pathway using the MDA cell line in the presence of 0.5 nM R1881 (AID 1259243). Also: nearly all actives have a fitted effect of over 50% in size. Also: potency is read from the fitted curve at half-maximal effect. The essentials: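 Reporter cells cultured without CO2 receive test chemicals, then 0.5 nM R1881 final; after 16 hr at 37C, ONE-Glo is added and light output recorded.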
Sequence of Androgen receptor (Homo sapiens) (P10275 whole entry, looked up): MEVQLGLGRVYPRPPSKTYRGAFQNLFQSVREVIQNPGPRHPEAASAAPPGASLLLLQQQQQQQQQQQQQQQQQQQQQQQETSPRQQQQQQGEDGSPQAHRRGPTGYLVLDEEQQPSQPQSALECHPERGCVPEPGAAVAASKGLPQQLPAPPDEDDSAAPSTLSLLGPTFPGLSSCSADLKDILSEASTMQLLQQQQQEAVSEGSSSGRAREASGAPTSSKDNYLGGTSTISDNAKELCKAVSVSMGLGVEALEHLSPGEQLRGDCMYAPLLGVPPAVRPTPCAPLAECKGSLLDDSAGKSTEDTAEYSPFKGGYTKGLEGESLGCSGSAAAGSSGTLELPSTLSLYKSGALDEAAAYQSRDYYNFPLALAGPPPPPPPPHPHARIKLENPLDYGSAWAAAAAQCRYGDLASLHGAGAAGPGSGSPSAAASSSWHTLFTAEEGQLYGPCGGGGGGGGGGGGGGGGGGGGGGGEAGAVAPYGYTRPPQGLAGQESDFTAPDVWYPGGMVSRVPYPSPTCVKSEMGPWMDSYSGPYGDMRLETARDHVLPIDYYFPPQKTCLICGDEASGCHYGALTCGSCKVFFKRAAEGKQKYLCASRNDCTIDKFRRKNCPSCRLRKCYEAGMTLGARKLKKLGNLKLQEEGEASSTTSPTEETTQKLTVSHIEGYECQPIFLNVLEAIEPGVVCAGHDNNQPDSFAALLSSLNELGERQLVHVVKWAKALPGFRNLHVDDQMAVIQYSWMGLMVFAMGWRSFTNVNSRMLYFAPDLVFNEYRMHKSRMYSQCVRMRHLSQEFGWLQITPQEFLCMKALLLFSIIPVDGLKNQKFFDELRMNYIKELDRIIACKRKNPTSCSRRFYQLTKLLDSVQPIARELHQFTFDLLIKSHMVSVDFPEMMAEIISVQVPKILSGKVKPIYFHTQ

Unmarked numbers belong to inactive results. Records with an inconclusive call do not appear. Calls of active or inactive are those of the source. Unless noted, calls follow the shape of the dose curve; as a rule, active = well fitted curve in the direction sought with a large enough effect in the repeat runs; inconclusive = weak or mixed curves; inactive = no such curve, though single readings can be large; an effect the other way counts as inactive or inconclusive.

Sequence of Estrogen receptor (Homo sapiens) (P03372 whole entry, looked up): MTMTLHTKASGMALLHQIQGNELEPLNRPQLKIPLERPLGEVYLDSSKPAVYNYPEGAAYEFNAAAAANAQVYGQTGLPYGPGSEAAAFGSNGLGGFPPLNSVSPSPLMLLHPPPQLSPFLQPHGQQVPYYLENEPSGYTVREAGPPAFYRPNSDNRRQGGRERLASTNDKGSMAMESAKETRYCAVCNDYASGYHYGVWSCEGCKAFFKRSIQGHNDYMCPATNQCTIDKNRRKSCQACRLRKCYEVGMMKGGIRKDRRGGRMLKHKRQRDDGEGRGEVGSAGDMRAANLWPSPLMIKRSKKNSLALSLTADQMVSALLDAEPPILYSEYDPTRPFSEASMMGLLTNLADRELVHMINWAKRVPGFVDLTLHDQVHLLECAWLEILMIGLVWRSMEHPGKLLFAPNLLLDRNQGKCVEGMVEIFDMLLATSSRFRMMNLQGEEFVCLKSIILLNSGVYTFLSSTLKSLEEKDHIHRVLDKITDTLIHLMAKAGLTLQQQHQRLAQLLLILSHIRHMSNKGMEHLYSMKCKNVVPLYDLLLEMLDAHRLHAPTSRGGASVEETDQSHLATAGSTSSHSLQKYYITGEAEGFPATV

Turning to `CC(=O)OC(C)C[N+](C)(C)C` (stereo not drawn), the Potency entry in [1], in [2], in assay [3], in assay [4], in assay [5] and in [6] was “inactive” each time. For the same molecule, the Potency entry in assay [7], in assay [8], in [9], in assay [10], in [11] and in assay [12] was “inactive” in each case. Also, the Potency result in [13], in [14], in assay [15], in assay [16] and in [17] was “inactive” in each case.
As for `CCCCCCCC/C=C\CCCCCCCC(=O)OCCO`, the Potency result in assay [1], in assay [2], in [3], in assay [4], in assay [5] and in assay [6] was “inactive” in each case. Further, the Potency result in assay [7], in [9], in [11], in assay [12], in assay [13] and in assay [18] was “inactive” in each case. For the same molecule, the Potency result in assay [15], in assay [16], in assay [17] and in assay [19] was “inactive” throughout. For the same molecule, in assay [8], the Potency is 57.8 µM (active).
`CC(O)Cn1cnc2c1c(=O)n(C)c(=O)n2C` (stereo not drawn): the Potency result in assay [1], in [2], in assay [3], in assay [4], in assay [5] and in assay [6] was “inactive” throughout. For the same molecule, the Potency entry in [7], in [8], in [9], in [10], in [11] and in [12] was “inactive” each time. For the same molecule, the Potency entry in assay [13], in assay [14], in [15], in [16], in assay [17] and in assay [19] was “inactive” in each case.
Regarding `O=C(O)CNC(=O)c1ccccc1I`, the Potency entry in [1], in [2], in assay [3], in assay [4], in [5] and in assay [6] was “inactive” each time. In addition, the Potency entry in [7], in assay [8], in assay [9], in assay [10], in assay [11] and in assay [12] was “inactive” each time. For the same molecule, the Potency result in assay [13], in [14], in assay [15], in assay [16] and in assay [17] was “inactive” throughout.
With `CCN(CC)C(=O)/C(C#N)=C/c1cc(O)c(O)c([N+](=O)[O-])c1`, the Potency entry in [1], in assay [2], in assay [3], in assay [4], in assay [5] and in assay [6] was “inactive” throughout. For the same molecule, the Potency result in [7], in assay [8], in assay [9], in [10], in assay [11] and in assay [18] was “inactive” throughout. Further, the Potency entry in assay [14], in assay [16] and in assay [17] was “inactive” each time. In [20], the Potency was 23.7 µM (active).
In the case of `CCN(CC)CCOc1ccccc1C(=O)CCc1ccccc1`, the Potency entry in [1], in assay [2], in assay [3], in assay [4], in [5] and in assay [6] was “inactive” throughout. The Potency result in assay [9], in [10], in [11], in assay [12], in [13] and in [14] was “inactive” in each case. The Potency entry in assay [15], in assay [16], in assay [17] and in assay [19] was “inactive” throughout. Moreover, the Potency in [7] and in [8] was 10.7 µM (active) each time.
Turning to `CC(C(=O)O)c1ccc(C(=O)c2cccs2)cc1` (stereo not drawn), the Potency result in assay [1], in [2], in assay [3], in assay [4], in [5] and in [6] was “inactive” each time. Moreover, the Potency result in [7], in assay [8], in assay [9], in assay [10], in [11] and in [12] was “inactive” throughout. Further, the Potency entry in assay [13], in [14], in [16], in [17] and in assay [19] was “inactive” throughout. Moreover, in assay [15], the Potency is 29.8 µM (active).
In the case of `COC(=O)CC(C(C)=O)C(=O)OC` (stereo not drawn), the Potency entry in assay [1], in [2], in assay [3], in assay [4], in assay [5] and in assay [6] was “inactive” in each case. The Potency result in assay [7], in [9], in [10], in assay [11], in assay [12] and in assay [13] was “inactive” each time. Also, the Potency result in assay [20], in [18], in assay [15], in assay [16], in assay [17] and in assay [19] was “inactive” each time.
As for `Nc1ccn([C@H]2CS[C@@H](CO)O2)c(=O)n1`, the Potency entry in assay [1], in [2], in [3], in [4], in [5] and in assay [6] was “inactive” throughout. Moreover, the Potency entry in assay [7], in assay [8], in assay [9], in [10], in assay [11] and in [12] was “inactive” in each case. The Potency entry in [13], in assay [14], in [15], in assay [16], in assay [17] and in assay [19] was “inactive” in each case.
Regarding `CC[C@H]1OC(=O)[C@H](C)[C@@H](O[C@H]2C[C@@](C)(OC)[C@@H](O)[C@H](C)O2)[C@H](C)[C@@H](O[C@@H]2O[C@H](C)C[C@H](N(C)C)[C@H]2O)[C@](C)(O)C[C@@H](C)CN(C)[C@H](C)[C@@H](O)[C@]1(C)O`, the Potency entry in assay [1], in assay [2], in assay [3], in [4], in [5] and in assay [6] was “inactive” in each case. In addition, the Potency result in assay [7], in assay [8], in [9], in assay [10], in assay [11] and in [12] was “inactive” each time. The Potency result in [13], in assay [16] and in assay [19] was “inactive” throughout.
As for `Nc1ccc(S(=O)(=O)NCc2ccccc2)cc1`, the Potency result in assay [1], in assay [2], in assay [3], in [4], in [5] and in assay [6] was “inactive” in each case. Further, the Potency entry in [7], in [8], in [9], in assay [10], in [11] and in [12] was “inactive” each time. The Potency result in assay [13], in assay [14], in [15], in assay [16] and in assay [17] was “inactive” throughout.
On to `CCCCCCOC(=O)CCCCC`, for which the Potency result in [1], in assay [2], in assay [3], in assay [4], in [5] and in [6] was “inactive” in each case. For the same molecule, the Potency result in assay [7], in assay [8], in assay [9], in assay [10], in assay [11] and in [12] was “inactive” in each case. Moreover, the Potency entry in assay [13], in assay [15], in assay [16] and in assay [17] was “inactive” in each case.
For `CCCCCCCCCCCCCCCCCC(=O)OCC(CC)CCCC` (stereo not drawn), the Potency result in [1], in assay [2], in assay [3], in assay [4], in assay [5] and in assay [6] was “inactive” in each case. Further, the Potency entry in [7], in assay [8], in assay [9], in [10], in assay [11] and in assay [12] was “inactive” throughout. The Potency result in [13], in assay [16] and in assay [17] was “inactive” each time.
For the molecule `Cc1cccc(C)c1NC(=O)c1cc(S(N)(=O)=O)c(Cl)cc1O`, the Potency result in [1], in assay [2], in assay [3], in assay [4], in assay [5] and in [6] was “inactive” each time. Besides, the Potency result in [7], in [8], in assay [9], in assay [10], in assay [11] and in assay [12] was “inactive” each time. In addition, the Potency result in assay [13], in assay [14], in assay [15], in assay [16], in assay [17] and in assay [19] was “inactive” throughout.
